The list is not random: actives were taken first. Their share in the collection is about 3.2%.
CRE Fsk mod: modulators of forskolin-stimulated CRE signaling in CHO cells | CHO CRE-bla reporter (cAMP response element driving beta-lactamase), forskolin EC10, beta-lactamase ratio | Potency, µM (highest dose often 38.2 µM), most hits filed as activators | hit rate 2.5% among 71,000; active means well fitted activation curve with a large enough effect in the signal ratio, with a control signal flat, not every such curve was filed as active; inconclusive means small, poorly fitted or top-dose-only effect, or effect the other way, or a change in a side signal; the % refers to the signal ratio
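qHTS titration format; CRE-bla CHO reporter; stimulus EC10 NKH 477, a water-soluble forskolin. Read: CCF4 460/530 nm ratio. Potency expressed as AC50 for activators or inhibitors.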
ALOX15 inhib: blocks human 15-lipoxygenase activity. Potency, µM (titrated, usually from 57.1 µM), most hits filed as inhibitors. P16050. AID 887. hit rate 1.4% among 74,000. purified 15hLO-1, xylenol orange hydroperoxide absorbance; further: nearly all actives have a fitted effect of over 55% in size
Target sequence (P16050 whole entry, looked up): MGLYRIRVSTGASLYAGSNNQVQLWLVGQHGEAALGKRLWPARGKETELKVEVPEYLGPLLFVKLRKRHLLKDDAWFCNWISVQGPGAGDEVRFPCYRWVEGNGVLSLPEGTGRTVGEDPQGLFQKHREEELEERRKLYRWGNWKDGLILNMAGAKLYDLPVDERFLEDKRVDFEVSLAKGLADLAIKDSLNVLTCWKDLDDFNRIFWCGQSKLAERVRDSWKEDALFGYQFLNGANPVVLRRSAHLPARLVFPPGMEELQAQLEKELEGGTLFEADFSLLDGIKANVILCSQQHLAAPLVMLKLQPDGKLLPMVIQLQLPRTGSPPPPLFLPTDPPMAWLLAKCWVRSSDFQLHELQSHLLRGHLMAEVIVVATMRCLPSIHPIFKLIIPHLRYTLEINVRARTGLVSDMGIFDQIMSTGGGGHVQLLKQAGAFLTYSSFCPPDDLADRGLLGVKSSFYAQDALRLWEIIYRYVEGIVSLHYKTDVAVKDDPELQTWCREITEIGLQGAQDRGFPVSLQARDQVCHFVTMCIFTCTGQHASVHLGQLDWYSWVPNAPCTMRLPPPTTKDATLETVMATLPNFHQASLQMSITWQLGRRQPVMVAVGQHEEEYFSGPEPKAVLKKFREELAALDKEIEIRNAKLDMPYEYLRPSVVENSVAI
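Purified human 15hLO-1 (40 nM final) in 25 mM Hepes pH 7.5, 0.01% Triton X-100 was preincubated with compound 15 min at room temperature, then reacted 6 min with 50 uM arachidonic acid; hydroperoxide detected by Fe-XO, 573/405 nm absorbance ratio.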
ERK AVP block: blocks ERK signaling stimulated by vasopressin. HEK293-V1b, vasopressin-stimulated pERK AlphaScreen. Potency, µM (top dose mostly 57.5 µM), usual class: inhibitors. hit rate 0.99% among 72,000. AID 995; further: nearly all actives have a fitted effect of over 55% in size
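V1b-HEK293 cells; cpd 30 min 37C; 25 nM vasopressin 5 min; lyse 10 min; AlphaScreen beads 5 hr RT. Normalized to DMSO basal and 25 nM vasopressin; AC50 by Hill fit.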
ALOX15B inhib: blocks human 15-lipoxygenase 2 activity. O15296. purified 15hLO-2, xylenol orange hydroperoxide absorbance. Potency, µM (top dose mostly 57.1 µM), usual class: inhibitors. hit rate 0.56% among 110,000; further: nearly all actives have a fitted effect of over 60% in size
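Read-out: hydroperoxide product oxidises ferrous iron, measured as xylenol orange complex via the 573-to-405 nm absorbance ratio after 30 min. Reaction: 50 nM enzyme, 15 min compound preincubation, 45 uM arachidonic acid, 90 min RT, Hepes pH 7.5 with Triton X-100.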
Of the large screens only hits and unclear results are named; the others gave an inactive call. Unless noted, the call rests on the fitted dose curve; in most records, active means well fitted inhibition curve with a large enough effect; inconclusive means small, poorly fitted or top-dose-only effect; inactive means no such curve, though single readings can be large or run the other way.

CCOc1ccc(NCC2CCOC(C)(C)C2)cc1 (configuration not stated)	CRE Fsk mod 3.2µM, ERK AVP block inconclusive (no result: ALOX15B inhib)
c1ccc(CNc2ncnc3nc[nH]c23)cc1	none
Cc1cc(NC(=O)CCCC(=O)N(CC(=O)NC2CCCCC2)c2ccccc2)no1	ALOX15 inhib 25.1µM
Nc1c(C(=O)OCC2CCCO2)c2nc3ccccc3nc2n1C1CCCC1 (configuration not stated)	CRE Fsk mod 2.5µM, ERK AVP block inconclusive
COc1ccc(-c2nc3cnc(N4CCN(C)CC4)nc3n(Cc3cccc(OC)c3)c2=O)cc1	CRE Fsk mod inconclusive, ERK AVP block inconclusive
COc1ccc2[nH]cc(CCNc3cc(-c4ccccc4OC)ncn3)c2c1	none
CC(C)c1ccc(C2CC(=O)N3CN(Cc4ccco4)CSC3=C2C#N)cc1 (configuration not stated)	CRE Fsk mod inconclusive, ALOX15 inhib 13µM, ALOX15B inhib inconclusive
CSc1nnc2n(C3CCCCC3)c(=O)c3c4c(sc3n12)CCCC4	none (no result: CRE Fsk mod, ALOX15 inhib, ERK AVP block)
Cc1ncc(CSC(=N)N)n1Cc1ccccc1	none
C=C(Br)CN(C)CC(=C)Br	none
CSCSC1=C(C#N)C(c2ccc(Cl)cc2)C(C(C)=O)=C(C)N1 (configuration not stated)	ALOX15 inhib inconclusive, ALOX15B inhib inconclusive
O=c1[nH]c2c(s1)C(c1ccccc1)C1C3CCC(C3)C1S2 (configuration not stated)	CRE Fsk mod 10µM, ALOX15B inhib inconclusive
Nc1cc(C(=O)O)[nH]c(=O)n1	none
CC(=O)OCC1OC(C#Cc2ccc(C)cc2C)C=CC1OC(C)=O (configuration not stated)	none (no result: CRE Fsk mod, ALOX15B inhib)
Cc1ccc(-c2nc(C#N)c(NCc3cccc4c3OCO4)o2)cc1	CRE Fsk mod inconclusive, ALOX15 inhib inconclusive, ERK AVP block inconclusive
CCOC(=O)Cc1csc(-n2sc3ccccc3c2=O)n1	ALOX15 inhib 0.2µM, ALOX15B inhib 1.3µM
CCCn1c(N2CCN(CC(=O)c3c[nH]c4ccccc34)CC2)nc2c1c(=O)[nH]c(=O)n2C	CRE Fsk mod inconclusive
Cc1c(N=c2c(=O)c3ccccc3c2=O)c(=O)n(-c2ccccc2)n1C	CRE Fsk mod inconclusive, ERK AVP block 20µM (no result: ALOX15B inhib)
Cc1c(C(=O)OCC2CCCO2)[nH]c2c1C(=O)CC(c1ccco1)C2 (configuration not stated)	CRE Fsk mod inconclusive
COc1ccc(C2CC(=O)N3CN(Cc4ccco4)CSC3=C2C#N)cc1 (configuration not stated)	ALOX15 inhib inconclusive
Cc1ccccc1NC(=O)CSc1nc(Nc2ccccc2)nc(N2CCOCC2)n1	ALOX15 inhib inconclusive
O=C(Nc1ccc(N2CCN(C(=O)c3ccccc3)CC2)cc1)c1cc2ccccc2o1	CRE Fsk mod inconclusive, ALOX15 inhib inconclusive, ERK AVP block 1µM
CC(=O)[C@@H]1CC[C@@H]2[C@@H]3CC=C4C[C@H](OS(=O)(=O)O)CC[C@@]4(C)[C@H]3CC[C@]21C	none
COc1cc2c(cc1OC)C(=O)OC2	none (no result: CRE Fsk mod)
CCOc1ccccc1C(=O)Nc1ccc(S(=O)(=O)N2CCOCC2)cc1	CRE Fsk mod 3.2µM
O=C(Oc1ccc2c3c(c(=O)oc2c1)CCC3)c1ccco1	none (no result: CRE Fsk mod, ALOX15 inhib, ERK AVP block)
C[C@@]12CC[C@@H]3[C@H](CCC4=CC(=O)CC[C@]43C)[C@@H]1CC[C@@H]2C(=O)COS(=O)(=O)c1ccc(Br)cc1	ALOX15 inhib inconclusive
COc1cc(-c2nnc(SCc3c(F)cccc3Cl)o2)cc(OC)c1OC	CRE Fsk mod inconclusive
COc1ccc(-c2ccc(=O)n(CC(=O)NCc3ccco3)n2)cc1	none
O=C1c2ccccc2-c2onc3ccc(NCCCn4ccnc4)c1c23	CRE Fsk mod inconclusive, ERK AVP block 16µM
Cc1nn(-c2ccc(S(=O)(=O)O)cc2)c(O)c1N=Nc1ccc(-c2ccc(N=Nc3ccc4c(S(=O)(=O)O)cc(S(=O)(=O)O)c(N)c4c3O)c(O)c2)cc1O.[Cu].[Cu]	ALOX15 inhib 3.98µM
COc1ccc(OC)c(NC(=O)CSc2nc3c(c(=O)n(C)c(=O)n3C)n2C)c1	CRE Fsk mod 2µM
COc1ccc(-c2nc3cnc(OC)nc3n(CCc3ccccc3)c2=O)cc1	CRE Fsk mod inconclusive
CC(C)CNc1nc2ncnc(N)c2[nH]1	none
CC1(C)CC(=O)C2=C(C1)OC1=C(C(=O)CC(C)(C)C1)C2c1ccc(O)cc1O	CRE Fsk mod inconclusive, ALOX15 inhib 3.2µM, ERK AVP block 10µM, ALOX15B inhib inconclusive
Oc1ccc(Br)cc1/C=N/n1cnc2ccccc21	CRE Fsk mod inconclusive, ERK AVP block 16µM
C=CCn1c(SCc2ccc(Cl)cc2)nc2c1c(=O)[nH]c(=O)n2C	CRE Fsk mod 10µM
COC(=O)Cc1c(C)c2ccc(OC(=O)c3ccco3)cc2oc1=O	CRE Fsk mod 10µM, ERK AVP block 4µM
CCOc1cc(C=O)ccc1OCCCN1C(=O)NC(C)(C)C1=O	none (no result: CRE Fsk mod, ALOX15 inhib, ERK AVP block)
CO[C@@H]1/C=C\O[C@]2(C)Oc3c(C)c(O)c4c(O)c(c(CN5CCN(C)CC5)c(O)c4c3C2=O)NC(=O)/C(C)=C\C=C[C@@H](C)[C@@H](O)[C@H](C)[C@@H](O)[C@H](C)[C@H](OC(C)=O)[C@@H]1C	ALOX15 inhib inconclusive
CCc1nc(N)c(C#N)c(-c2cccn2C)c1C	CRE Fsk mod 12.6µM, ERK AVP block inconclusive (no result: ALOX15B inhib)
Cc1onc(-c2ccccc2)c1C(=O)NC1C(=O)N2C(C(=O)O)C(C)(C)S[C@@H]12 (some centres not stated)	none (no result: CRE Fsk mod)
O=C(OCc1ccccc1)[C@@H]1COC(c2ccc(Br)cc2)=N1	none (no result: CRE Fsk mod, ALOX15 inhib, ERK AVP block)
COc1ccc(N2CCN(C(=O)c3ccc(NS(=O)(=O)c4ccccc4)cc3)CC2)cc1	ALOX15 inhib 5µM (no result: ALOX15B inhib)
Cc1nn(C)cc1CN(C)C(=O)c1cc2nc(-c3ccco3)cc(C(F)(F)F)n2n1	CRE Fsk mod 13µM
COc1ccccc1CNc1ccnc(-c2cccc(NS(C)(=O)=O)c2)n1	CRE Fsk mod inconclusive
COc1ccc(NC(=O)CSc2nc3ccccc3c(=O)n2CCNC(C)=O)c(OC)c1	CRE Fsk mod inconclusive
CC1CCC2C(=O)N3C(CCC(C)[C@@H]3c3ccc(-c4ccco4)cc3)C(=O)N2C1c1cccc(N2CCCC2=O)c1 (some centres not stated)	ALOX15 inhib 5µM (no result: CRE Fsk mod, ALOX15B inhib)
COc1cc(C2CC(=O)c3c([nH]c(C(=O)OCCOC(C)C)c3C)C2)cc(OC)c1OC (configuration not stated)	ERK AVP block 4µM (no result: ALOX15B inhib)
O=C(NCC1CC1)[C@H]1C[C@@H]1[C@H](NP(=O)(c1ccccc1)c1ccccc1)c1ccccc1	CRE Fsk mod inconclusive (no result: ALOX15 inhib)
COc1cc(C(=O)Nc2nc(OC)c(-c3ccccc3)c(OC)n2)cc(OC)c1OC	CRE Fsk mod inconclusive
N[C@@H](Cc1ccnnc1)C(=O)O	none
CCc1nc(SCC(=O)Nc2cc(C)on2)c2c(C)c(C)sc2n1	CRE Fsk mod 2.5µM
O=C(CSc1nc(Nc2ccccc2)nc(N2CCOCC2)n1)Nc1ccc2c(c1)OCCO2	CRE Fsk mod 6.3µM
COc1cc(C(=O)Nc2c(-c3ccccn3)c(=O)c3ccccc3n2C)cc(OC)c1OC	CRE Fsk mod 0.16µM
COc1ccccc1N=c1oc2cc(O)ccc2cc1C(N)=O	CRE Fsk mod inconclusive, ALOX15 inhib inconclusive
CCc1nnc(NS(=O)(=O)c2ccc(NC(=S)NC(=O)/C=C/c3ccc(C(C)C)cc3)cc2)s1	ALOX15B inhib 25µM (no result: CRE Fsk mod, ALOX15 inhib, ERK AVP block)
N#C[C@@H](Cc1ccc(O)c(O)c1)C(=O)N1CCc2ccccc21	CRE Fsk mod inconclusive, ALOX15 inhib 0.63µM, ERK AVP block inconclusive, ALOX15B inhib inconclusive
Cc1cccc(-c2nnc3sc(-c4ccccc4)nn23)c1	CRE Fsk mod inconclusive
O=C1C2CCC(C2)[C@@H]2CCCCN12 (some centres not stated)	none (no result: CRE Fsk mod, ALOX15 inhib, ERK AVP block)
C[C@@H](/C=C\c1cccc(Oc2ccc(F)cc2)c1)N(O)C(N)=O	CRE Fsk mod inconclusive, ALOX15 inhib 10µM, ERK AVP block inconclusive
CC(=O)N(CC(O)CN(C(C)=O)c1c(I)c(C(=O)NC[C@@H](O)CO)c(I)c(C(=O)NC[C@@H](O)CO)c1I)c1c(I)c(C(=O)NC[C@@H](O)CO)c(I)c(C(=O)NC[C@@H](O)CO)c1I	none
CCOC(=O)C1=C(C)NC(C)=C(C(=O)OC)[C@H]1c1cccc(Cl)c1Cl	CRE Fsk mod inconclusive

Source: PubChem (National Center for Advancing Translational Sciences (NCATS))
